A selection: hits, their analogues and other compounds. The true share with any hit is near 7.2%.
FMDV antiviral: antivirals against foot and mouth disease virus | Potency, µM (titrated, usually from 57.9 µM), for the others: at the highest dose activity change, negative = inhibition, hits mostly inhibitors | AID 1159524 | FMDV antiviral cell-based qHTS | 1.2% of 410,000 active; calls by dose curve; tested in HEK293T cells; further: read-out not given here; nearly all actives have a fitted effect of over 45% in size
MARV entry inh: Marburg virus entry inhibition; Marburg virus pseudotyped entry inhibition, cell reporter; Potency, µM (series often up to 37.8 µM), without a hit: at the highest dose activity change, negative = inhibition, usual class: inhibitors; 1.8% of 300,000 active; AID 540276; calls by dose curve; tested in HEK293 cells
Sm TGR block: blocks Schistosoma mansoni thioredoxin glutathione reductase. purified TGR, DTNB reduction, TNB absorbance 405 nm. Potency, µM (titrated, usually from 114 µM), without a hit: at the highest dose activity change, negative = inhibition, usual class: inhibitors. 3% of 360,000 active; further: nearly all actives have a fitted effect of over 60% in size
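First, TGR (20 nM dispensed) and NADPH were mixed with compound. Second, a 15 min room-temperature incubation followed. Third, further NADPH and then DTNB were added to start the reaction. Finally, TNB absorbance was monitored kinetically.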
LASV entry inh: blocks Lassa virus binding to or entry into cells | Lassa virus pseudotype entry inhibition, cell reporter | Potency, µM (highest dose often 37.9 µM), for inactives: at the top dose activity change, negative = inhibition, usual class: inhibitors | 1.2% of 300,000 active | AID 540256; calls by dose curve; tested in HEK293 cells; further: nearly all actives have a fitted effect of over 50% in size
RE007 growth inh: less growth of the S. pombe RE007 Vpr strain; Potency, µM (series often up to 92.2 µM), without a hit: at the highest dose activity change, negative = less growth, hits mostly inhibitors; 0.21% of 360,000 active; S. pombe RE007 Vpr strain, BacTiter-Glo ATP luminescence, 24 h; active means well fitted falling curve with a large enough effect; inconclusive means small, poorly fitted or top-dose-only effect; inactive means no such curve, though single readings can be large or run the other way; further: nearly all actives have a fitted effect of over 50% in size
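Fission yeast RE007 carrying one integrated HIV-1 vpr copy, seeded at OD 0.01 in PMG+AL medium with 23 nL pinned compound. Grown 24 h at 30 degrees; viability read by BacTiter-Glo luminescence after 5 min.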
HCV inhibitor: inhibitors of hepatitis C virus infection. Huh7.5.1 HCVcc-Cre infection, luciferase reporter, 44 h. 3.4% of 340,000 active. Potency, µM (doses to about 41.8 µM), for inactives: at the top dose activity change, negative = inhibition, usual class: inhibitors
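Infectious HCVcc-Cre (~0.5 moi) was added to cells just after compound, with cells seeded 4 h earlier at 1,000 per well. Luciferase activity after 44 h culture reported infection; substrate was incubated 15 min at room temperature before reading.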
* marks the source's active call; other numbers are inactive results; u = inconclusive; x = no result given; [ ] = dose if it differs, or a comment. Unless noted, the call rests on the fitted dose curve; in most records, active means well fitted curve in the direction sought with a large enough effect; inconclusive means small, poorly fitted or top-dose-only effect, or another doubt; inactive means no such curve, though single readings can be large; an effect the other way counts as inactive or inconclusive. On the % scale 0 is the no-effect control and ±100 the full control effect; potency means the concentration at half of the fitted maximal effect.

SMILES | FMDV antiviral | MARV entry inh | Sm TGR block | LASV entry inh | RE007 growth inh | HCV inhibitor
CCOC(=O)[C@@H](C)N1[C@H](C)[C@H](c2ccccc2)Oc2cc(Br)ccc2S1(=O)=O | x | 4.4µM* | x | x | x | x
COc1cc(=O)n2c(c1C(=O)N(C)Cc1nonc1C)CCN(Cc1cc(F)ccc1F)CC2 | -4% | x | x | x | x | x
Cc1cccc(S(=O)(=O)c2c(N)n(/N=C/c3ccco3)c3nc4ccccc4nc23)c1 | 20% | u | -24% | -22% | -1% | 2.5µM*
Cc1cc(C)c2nc(N(Cc3cccnc3)C(=O)CCOc3ccccc3)sc2c1 | -10% | x | 44% | 2%[46.1 µM] | x | x
Cc1ccc2cc3cc(C(=O)N4CCN(C(=O)c5ccco5)CC4)sc3nc2c1 | -13% | -4%[46.1 µM] | 45µM* | 3% | 9% | u
CC(Oc1ccccc1)C(=O)Nc1ccc(C(=O)OCc2cc(=O)n3nc(C(C)C)sc3n2)cc1 (stereo unspecified) | 15% | x | 0% | u | x | x
CCOC(=O)c1c(-c2ccc(C)o2)csc1NC(=O)CN1CCOCC1 | 0% | u | 22µM* | u | -24% | u
COCc1c(C(=O)N2CCN(c3ccccc3)CC2)cnn1-c1nccc(-c2ccco2)n1 | 1% | x | x | x | x | x
CC(=O)c1cccc(NC(=S)NCc2ccco2)c1 | 49% | x | u | x | 31% | -25%
NNc1nc2sc3c(c2c(=O)n1Cc1ccccc1)CCC3 | 0% | 7%[46.1 µM] | -13% | 31% | 8% | u
O=C(COC(=O)C1(c2ccc(F)cc2)CCCC1)NCc1ccc2c(c1)OCO2 | 40µM* | u | 6% | -2% | -4% | -7%
CCOC(=O)C1Nc2ccc(C(=O)O)cc2C2C=CCC12 (stereo unspecified) | -8% | 7%[46.1 µM] | u | u | 0% | 3%
Cc1cc(C)cc(OCCn2ccnc2)c1 | -10% | x | -28% | x | -12% | 6.3µM*
O=c1cc(CN2CCCc3ccccc32)nc2sccn12 | -4% | 3% | 28µM* | u | -2% | 0%
COc1ccccc1N1CCN(C(=O)c2c3c(nc4ccccc24)C(=O)N(C2CCCCC2)C3)CC1 | u | x | 5% | 1%[46.1 µM] | x | x
CCc1ccc(C(=O)Nc2cccc(-c3nc4cc(C(C)C)ccc4o3)c2)cc1 | 1% | 22%[46.1 µM] | 0% | 1%[46.1 µM] | x | x
COc1ccccc1-c1c(C)nn2c(N3CCCCCC3)cc(C)nc12 | 28µM* | u | -7% | u | -10% | 13µM*
COc1ccc(C(=O)/C=C/C(=O)N(Cc2ccc(F)cc2)C(C(=O)NC2CCCCC2)c2ccncc2)c(O)c1 (stereo unspecified) | u | u | -13% | u | 1% | u
Fc1cccc(/C=N/Nc2ccc3ccccc3n2)c1 | -58% | 6.3µM* | 2% | u | -19% | -12%
CCCc1c(-c2cccc(F)c2)ncn1Cc1ccccc1OC | -1% | x | x | x | u | x
O=C(CSc1nnc2ccc(-c3ccco3)nn12)Nc1ccccc1F | -5% | -2% | 11µM* | -1% | -8% | 9%
COc1ccc(C(NC(=O)/C=C/c2ccco2)c2ccc(OC)c(OC)c2)cc1 (stereo unspecified) | -10% | u | 25µM* | -24% | -2% | 1%
CC(C)C(Cl)=NOC(=O)Nc1ccc(S(N)(=O)=O)cc1 | u | u | x | -9%[46.1 µM] | 16µM* | u
Cc1cc(C(=O)Nc2nc(C)c(C(=O)N(C)C)s2)ccc1[N+](=O)[O-] | -41% | u | -10% | 10µM* | 23% | 16%
COc1ccc(C(=O)/C=C/C(=O)N(CC(=O)NC2CCCCC2)Cc2ccccc2)c(O)c1 | 8.9µM* | u | 1.4µM* | 4µM* | 2% | u
SMILES | FMDV antiviral | MARV entry inh | Sm TGR block | LASV entry inh | RE007 growth inh | HCV inhibitor
O=C(Cc1cccs1)NCCSc1c(-c2ccc(Cl)cc2)[nH]c2ccccc12 | 22µM* | u | -5% | 16µM* | 7% | 13µM*
O=C(NCC1CCCO1)C(=Cc1cccc([N+](=O)[O-])c1)C(=O)NCC1CCCO1 (stereo unspecified) | u | 12µM* | -14% | u | 4% | u
COc1ccc(Br)cc1/C=C/C(=O)Nc1ccc2ccccc2c1 | -7% | u | 0% | -2% | -16% | 10µM*
NC1(C(=O)O)C[C@H](C(=O)O)[C@H](C(=O)O)C1 (stereo partly specified) | 11% | x | x | x | x | x
COc1ccc(N(CCCN2C(=O)c3cccc4cccc(c34)C2=O)C(=O)c2cccs2)cc1 | -29% | 2% | -4% | 0% | 9% | u
Cc1ccc(C(=O)N2c3ccc(C)cc3C(C)(c3ccccc3)CC2(C)C)cc1 (stereo unspecified) | 0% | x | 0% | 15%[46.1 µM] | x | x
CC(CC(=O)N1CCN(c2cccc(Cl)c2)CC1)S(=O)(=O)c1ccc2c(c1)NC(=O)CO2 (stereo unspecified) | 2.8µM* | x | 1% | x | -11% | 6.3µM*
Cc1nc(N2CCC(C)CC2)c2c(C)c(C(=O)Nc3ccc(C)c(F)c3)sc2n1 | -18% | u | -2% | 3%[46.1 µM] | -13% | -21%
O=C(c1cnccn1)N1CCC[C@@]2(CCN(c3ccncc3)C2)C1 | -8% | x | x | x | x | x
Cc1ccc(CCNC(=O)c2cc3ccccn3n2)cc1 | 9% | x | 37% | -29%[46.1 µM] | x | x
O=c1c2ccccc2nc(/C=C/c2ccccc2)n1-c1ccc(O)cc1 | u | u | -29% | u | -13% | u
COc1ccccc1C1CC(c2ccc(Br)cc2)=NN1C(=O)c1cccnc1 (stereo unspecified) | 32µM* | -27% | 0% | u | 2% | u
CC1=C(C(=O)Nc2ccc(C)cc2C)C(c2ccccc2F)n2nc(SCC(=O)c3ccc(C)cc3)nc2N1 (stereo unspecified) | -6% | x | -13% | 19%[46.1 µM] | x | x
Cc1ccc(CCNC(=O)c2c[nH]c3ccc(S(=O)(=O)Nc4cccc(C(F)(F)F)c4)cc3c2=O)cc1 | -20% | x | 12% | -34%[46.1 µM] | x | x
O=C(CCCc1c[nH]c2ccccc12)N1CCOCC1 | 44% | 3%[46.1 µM] | 1% | 10% | -5% | 7%
C/C(=N\NC(=O)c1ccc(NS(=O)(=O)c2cccs2)cc1)c1ccc(Cl)cc1 | -14% | -2% | 0% | 3% | -6% | u
N#C/C(=C(/O)c1ccc([N+](=O)[O-])o1)c1nc2ccccc2[nH]1 | -18% | x | -24% | x | -14% | 2%
CC[N+]1=C(C)C(C)(C)c2cc(C)ccc21 | u | x | -3% | x | 4% | 13µM*
O=CNC1CCCc2c1[nH]c1ccc(Cl)cc21 (stereo unspecified) | -23% | u | 8% | u | 36% | 7.1µM*
CCOC(=O)CN1C(=O)C2(CC(C)=C[C@@H](C)O2)c2c(Br)cccc21 (stereo partly specified) | x | 3%[14.2 µM] | x | u | x | x
CCOC(=O)c1cc(=O)n2nc(-c3ccccc3F)nc2s1 | -16% | u | 10µM* | 27% | -8% | 13%
Cc1ccccc1C(=O)Nc1ccc(C(=O)OCc2cc(=O)n3nc(C4CC4)sc3n2)cc1 | 13µM* | x | -1% | u | x | x
